# From PubChem BioAssay AID1159580 (chemical genetic matrix, 2015)
# Among all 5,500 compounds or so, about 2,000 (36%) were called active. About 18% were inconclusive and are not listed. Some of the results follow. Values without a mark were called inactive. Cut-off read from the data, not from the text of the source: active = normalized growth mostly below about 0.91 (no sharp cut-off); inconclusive = no clear call, values can overlap the other calls; inactive = mostly above about 0.92.
# Experiment: chemical genetic growth profiling, strain panel (AID 1159580);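 note: tested at 20 µM; growth read once vehicle control cultures reached saturation at 30 °C; 1 = growth at the plate median or of vehicle wells; lower values mean less growth of the strain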
# Conditions: S. cerevisiae deletion strains, growth OD
# [1] = locus YAR019C, strain CDC15, active compounds read low
# [2] = locus YBL105C, strain PKC1, active compounds read low
# [3] = locus YBR135W, strain CKS1, active compounds read low
# [4] = locus YBR136W, strain MEC1, active compounds read low
# [5] = locus YBR160W, strain CDC28, active compounds read low
# [6] = locus YDL017W, strain CDC7, active compounds read low
# [7] = locus YDL028C, strain MPS1, active compounds read low
# [8] = locus YDL101C, strain DUN1, active compounds read low
# [9] = locus YDL108W, strain KIN28, active compounds read low
# [10] = locus YDL132W, strain cdc53, active compounds read low
# [11] = locus YDL214C, strain PRR2, active compounds read low
# [12] = locus YDR052C, strain DBF4, active compounds read low
# [13] = locus YDR054C, strain cdc34, active compounds read low
# [14] = locus YDR226W, strain ADK1, active compounds read low
# [15] = locus YDR477W, strain SNF1, active compounds read low
# [16] = locus YER123W, strain YCK3, active compounds read low
# [17] = locus YER133W, strain GLC7, active compounds read low
# [18] = locus YFL009W, strain cdc4, active compounds read low
# [19] = locus YFL029C, strain CAK1, active compounds read low
# [20] = locus YFR003C, strain YPI1, active compounds read low
# [21] = locus YFR019W, strain FAB1, active compounds read low
# [22] = locus YFR028C, strain CDC14, active compounds read low
# [23] = locus YGR040W, strain KSS1, active compounds read low
# [24] = locus YGR052W, strain FMP48, active compounds read low
# [25] = locus YGR092W, strain DBF2, active compounds read low
# [26] = locus YHR030C, strain SLT2, active compounds read low
# [27] = locus YHR079C, strain IRE1, active compounds read low
# [28] = locus YHR082C, strain KSP1, active compounds read low
# [29] = locus YHR205W, strain SCH9, active compounds read low
# [30] = locus YIL147C, strain SLN1, active compounds read low
# [31] = locus YJL095W, strain BCK1, active compounds read low
# [32] = locus YJL128C, strain PBS2, active compounds read low
# [33] = locus YJL157C, strain FAR1, active compounds read low
# [34] = locus YJR016C, strain ILV3, active compounds read low
# [35] = locus YJR066W, strain TOR1 (second series), active compounds read low
# [36] = locus YJR066W, strain TOR1, active compounds read low
# [37] = locus YKL048C, strain ELM1, active compounds read low
# [38] = locus YKL067W, strain YNK1, active compounds read low
# [39] = locus YKL101W, strain HSL1, active compounds read low
# [40] = locus YKL193C, strain SDS22, active compounds read low
# [41] = locus YKL203C, strain TOR2, active compounds read low
# [42] = locus YLR113W, strain HOG1, active compounds read low
# [43] = locus YLR133W, strain CKI1, active compounds read low
# [44] = locus YLR403W, strain SFP1, active compounds read low
# [45] = locus YML070W, strain DAK1, active compounds read low
# [46] = locus YMR001C, strain CDC5, active compounds read low
# [47] = locus YMR205C, strain PFK2 (second series), active compounds read low
# [48] = locus YMR277W, strain FCP1, active compounds read low
# [49] = locus YNL006W, strain LST8, active compounds read low
# [50] = locus YNL020C, strain ARK1, active compounds read low
# [51] = locus YNL161W, strain CBK1, active compounds read low
# [52] = locus YNL183C, strain NPR1, active compounds read low
# [53] = locus YNL207W, strain RIO2, active compounds read low
# [54] = locus YNL222W, strain SSU72, active compounds read low
# [55] = locus YNL307C, strain MCK1 (second series), active compounds read low
# [56] = locus YOL078W, strain AVO1, active compounds read low
# [57] = locus YOL136C, strain PFK27, active compounds read low
# [58] = locus YOR061W, strain CKA2, active compounds read low
# [59] = locus YOR119C, strain RIO1, active compounds read low
# [60] = locus YOR231W, strain MKK1, active compounds read low
# [61] = locus YOR329C, strain SCD5, active compounds read low
# [62] = locus YPL031C, strain PHO85, active compounds read low
# [63] = locus YPL153C, strain RAD53, active compounds read low
# [64] = locus YPL204W, strain HRR25, active compounds read low
# [65] = locus YPL209C, strain IPL1, active compounds read low
# [66] = locus YPL256C, strain CLN2, active compounds read low
# [67] = locus YPR025C, strain CCL1, active compounds read low
# [68] = locus YPR106W, strain ISR1, active compounds read low
# [69] = locus YPR111W, strain DBF20, active compounds read low
# [70] = strain NNK1, active compounds read low
# [71] = strain TSCII, active compounds read low
structure (smiles),measurement,setting,value
Cc1c(-c2ccnn2C(=O)c2ccco2)cnn1-c1ccccc1,normalized growth,[1],0.954
same,normalized growth,[2],0.957
same,normalized growth,[3],0.958
same,normalized growth,[4],0.954
same,normalized growth,[5],0.957
same,normalized growth,[6],0.964
same,normalized growth,[7],0.93
same,normalized growth,[8],0.978
same,normalized growth,[9],0.954
same,normalized growth,[10],0.953
same,normalized growth,[11],0.904
same,normalized growth,[12],0.982
same,normalized growth,[13],0.952
same,normalized growth,[14],0.953
same,normalized growth,[15],0.861
same,normalized growth,[16],0.925
same,normalized growth,[17],0.915
same,normalized growth,[18],0.936
same,normalized growth,[19],0.954
same,normalized growth,[20],0.959
same,normalized growth,[21],0.945
same,normalized growth,[22],0.94
same,normalized growth,[23],0.872
same,normalized growth,[24],0.966
same,normalized growth,[25],0.917
same,normalized growth,[26],0.739 (active)
same,normalized growth,[27],0.909
same,normalized growth,[28],0.953
same,normalized growth,[29],0.909
same,normalized growth,[30],0.958
same,normalized growth,[31],0.842
same,normalized growth,[32],0.908
same,normalized growth,[33],0.916
same,normalized growth,[34],0.962
same,normalized growth,[35],0.828
same,normalized growth,[36],0.89
same,normalized growth,[37],0.972
same,normalized growth,[38],0.908
same,normalized growth,[39],0.894
same,normalized growth,[40],0.959
same,normalized growth,[41],0.965
same,normalized growth,[42],0.799 (active)
same,normalized growth,[43],0.917
same,normalized growth,[44],0.873
same,normalized growth,[45],0.895
same,normalized growth,[46],0.953
same,normalized growth,[47],0.939
same,normalized growth,[48],0.938
same,normalized growth,[49],0.953
same,normalized growth,[50],0.931
same,normalized growth,[51],0.974
same,normalized growth,[52],0.953
same,normalized growth,[53],0.958
same,normalized growth,[54],0.943
same,normalized growth,[55],0.894
same,normalized growth,[56],0.958
same,normalized growth,[57],0.898
same,normalized growth,[58],0.909
same,normalized growth,[59],0.919
same,normalized growth,[60],0.885
same,normalized growth,[61],0.974
same,normalized growth,[62],0.858
same,normalized growth,[63],0.873
same,normalized growth,[64],0.851
same,normalized growth,[65],0.969
same,normalized growth,[66],0.825 (active)
same,normalized growth,[67],0.957
same,normalized growth,[68],0.957
same,normalized growth,[69],0.917
same,normalized growth,[70],0.964
same,normalized growth,[71],0.94
Cc1c(C(=O)N(Cc2ccccc2)Cc2cccs2)cnn1-c1ccc(Cl)cc1,normalized growth,[1],0.992
same,normalized growth,[2],0.989
same,normalized growth,[3],0.984
same,normalized growth,[4],0.981
same,normalized growth,[5],0.981
same,normalized growth,[6],0.998
same,normalized growth,[7],0.985
same,normalized growth,[8],0.99
same,normalized growth,[9],0.985
same,normalized growth,[10],0.976
same,normalized growth,[11],0.947
same,normalized growth,[12],1
same,normalized growth,[13],0.987
same,normalized growth,[14],0.996
same,normalized growth,[15],0.946
same,normalized growth,[16],0.94
same,normalized growth,[17],0.957
same,normalized growth,[18],0.986
same,normalized growth,[19],0.988
same,normalized growth,[20],0.99
same,normalized growth,[21],0.963
same,normalized growth,[22],0.981
same,normalized growth,[23],0.938
same,normalized growth,[24],1.03
same,normalized growth,[25],0.967
same,normalized growth,[26],0.934
same,normalized growth,[27],0.953
same,normalized growth,[28],1.03
same,normalized growth,[29],0.919
same,normalized growth,[30],0.997
same,normalized growth,[31],0.945
same,normalized growth,[32],0.967
same,normalized growth,[33],0.935
same,normalized growth,[34],0.982
same,normalized growth,[35],0.883
same,normalized growth,[36],1.02
same,normalized growth,[37],0.97
same,normalized growth,[38],0.968
same,normalized growth,[39],0.94
same,normalized growth,[40],0.982
same,normalized growth,[41],0.997
same,normalized growth,[42],0.925
same,normalized growth,[43],0.936
same,normalized growth,[44],0.915
same,normalized growth,[45],0.926
same,normalized growth,[46],0.987
same,normalized growth,[47],0.944
same,normalized growth,[48],0.989
same,normalized growth,[49],1.01
same,normalized growth,[50],0.945
same,normalized growth,[51],0.995
same,normalized growth,[52],0.995
same,normalized growth,[53],0.989
same,normalized growth,[54],0.99
same,normalized growth,[55],0.95
same,normalized growth,[56],0.989
same,normalized growth,[57],0.926
same,normalized growth,[58],0.95
same,normalized growth,[59],1
same,normalized growth,[60],0.888
same,normalized growth,[61],0.99
same,normalized growth,[62],0.962
same,normalized growth,[63],0.926
same,normalized growth,[64],0.931
same,normalized growth,[65],0.988
same,normalized growth,[66],0.922
same,normalized growth,[67],0.99
same,normalized growth,[68],0.974
same,normalized growth,[69],0.972
same,normalized growth,[70],0.986
same,normalized growth,[71],0.973
